Screen size: about 370,000 compounds; about 150 (0.041%) were called active. About 14% were inconclusive and are not listed. The call rests on the fitted dose curve; in most records, active means well fitted inhibition curve with a large enough effect; inconclusive means small, poorly fitted or top-dose-only effect; inactive means flat fitted curve, though single readings scatter. The list comes from a sample in which actives are over-represented; it also holds similar structures and randomly drawn compounds. Where a call stands in place of a potency, no number is given.
Potency means the concentration at half of the fitted maximal effect.

The experiment deals with Beta-lactamase (Escherichia coli (strain K12)) (UniProt P00811). As to the kind of experiment: qHTS Inhibitors of AmpC Beta-Lactamase (assay with detergent). Further: nearly all actives have a fitted effect of over 25% in size. To be noted: AmpC hydrolysis of nitrocefin, absorbance 480 nm, 0.01% Triton; series mostly up to 114 µM. A general note: In qHTS, concentration-response curves come from the screen itself.
Sequence of Beta-lactamase (Escherichia coli (strain K12)) (P00811 whole entry, looked up): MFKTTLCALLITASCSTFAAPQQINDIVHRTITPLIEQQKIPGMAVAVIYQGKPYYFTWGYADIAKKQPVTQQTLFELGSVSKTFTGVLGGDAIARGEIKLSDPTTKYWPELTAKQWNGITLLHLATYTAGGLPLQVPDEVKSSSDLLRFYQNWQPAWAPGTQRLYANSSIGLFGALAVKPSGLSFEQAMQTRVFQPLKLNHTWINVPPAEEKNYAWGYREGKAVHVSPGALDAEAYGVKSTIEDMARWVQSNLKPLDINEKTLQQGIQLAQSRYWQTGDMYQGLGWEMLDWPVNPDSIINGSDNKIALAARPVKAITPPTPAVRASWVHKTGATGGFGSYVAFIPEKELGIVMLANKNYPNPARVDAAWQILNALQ
As to `CCS(=O)(=O)N1CCc2cc(C(=O)NCc3ccc(OC)cc3)ccc21`, the Potency entry is “inactive”.
On to `CC(C)(C)c1cc(CN2CCN(CCC#N)CC2)cc(C(C)(C)C)c1O`, for which the Potency was 35.5 µM (active).
To `COc1ccccc1-c1cc2nc(C)c(CCC(=O)NC3CCCCC3)c(C)n2n1` belongs “inactive”.
The result for `COc1ccc(-c2cc(C(F)(F)F)nc(SCC(=O)N(C)Cc3ccccc3)n2)cc1OC` reads “inactive”.
`CCOC(=O)c1ccc(N2C(=O)c3[nH]nc(-c4ccccc4)c3C2c2ccc(C(C)C)cc2)cc1` (centres undefined): the Potency result is “inactive”.
The result for `CCOC(=O)c1ccc(N2C(=O)c3n[nH]c(C)c3C2c2ccc(O)c(OC)c2)cc1` (centres undefined) reads “inactive”; that for `COC(=O)C1=C(Nc2ccc(OC)cc2)C=C(C)C(C(=O)OC)C1c1ccc(C)cc1` (centres undefined), “inactive”.
The result for `C[C@@H](NC(=O)OC(C)(C)C)c1nnc(S(=O)(=O)Cc2ccccc2)o1` reads 8.91 µM (active).
Consider `CC1CCC(N2CC(=O)N(CCC3=CCCCC3)C(c3ccc(F)cc3)C2=O)CC1` (centres undefined), for which the Potency result is “inactive”.
With `COc1ccc(CCNC(=O)Cn2c(=O)cc(C(F)(F)F)c3c(C)nn(C)c32)c(OC)c1`, the Potency result is “inactive”.
As for `Cc1ccc(Cl)cc1N1CCN(C(=O)c2cccn3c(=O)c4cc(Cl)ccc4nc23)CC1`, the Potency entry was “inactive”.
Regarding `O=P(O)(CN1CCCCC1)CN1CCCCC1`, the Potency entry was “inactive”.
Turning to `COc1cc(NC(=O)Cn2c(=O)n(Cc3ccco3)c(=O)c3oc4ccccc4c32)cc(OC)c1`, the Potency result is “inactive”.
The result for `CC(C)c1ccc(NS(=O)(=O)c2ccc3[nH]cc(C(=O)NC4CCCC4)c(=O)c3c2)cc1` reads “inactive”; that for `Cc1ccc(OCCSc2nc(-c3cccs3)nc3cc(=O)[nH]n23)cc1Cl`, “inactive”.
The result for `O=C(CCc1ccccc1)NCc1ccc2c(c1)CCN2C(=O)c1ccccc1` reads “inactive”.
As to `Fc1ccc(CSc2nc(NCc3ccccc3)c3ccccc3n2)cc1`, the Potency result is “inactive”.
To `O=c1cc2nc(-c3ccccc3)nc(SCCOc3ccc(Cl)cc3)n2[nH]1` belongs “inactive”; to `CC(Oc1ccccc1F)C(=O)NN` (centres undefined), 79.4 µM (active).
To `CC(=O)c1cccc(NC(=O)CSc2nc3c(c(=O)[nH]2)CCC3)c1` belongs “inactive”.
On to `CNc1ccc(-c2nc(-c3ccco3)no2)cc1[N+](=O)[O-]`, for which the Potency entry was “inactive”.
For `Cc1ccccc1C(=O)O`, the Potency result is “inactive”.
With `CCOc1cc(CNC(=O)c2sc3ncnc(N(C)C4CCCCC4)c3c2C)ccc1OC`, the Potency entry is “inactive”.
On to `Cc1oc2ncn(CC(C)C)c(=O)c2c1C(=O)N1CCN(c2ccccc2F)CC1`, for which the Potency entry was “inactive”.
To `CCOc1ccc(CNC(=O)CCc2c(C)nn(-c3ccc(N4CCCCC4)nn3)c2C)cc1` belongs “inactive”; to `Cc1oc2ncnc(N3CCOCC3)c2c1C(=O)NCCc1ccccc1`, “inactive”.
As for `Cc1ccccc1C(=O)Nc1ccccc1NC(=O)c1ccccc1C`, the Potency entry was “inactive”.
The result for `O=C(CN1CCCC1)N1CCN(c2ccccc2)CC1` reads “inactive”; that for `CCn1cc(C(=O)N2CCN(c3cc(C)ccc3C)CC2)c(=O)c2cc(S(=O)(=O)N(C)C3CCCCC3)ccc21`, “inactive”.

These data come from PubChem BioAssay AID485294 (National Center for Advancing Translational Sciences (NCATS), 2010).
